# Measurements from PubChem BioAssay (Tox21).
# Several values for one entry are separate records, joined by “and”; a condition that tells them apart may be missing. Identical values can stand only once. Results filed as inconclusive are left out. A call without a number means that no potency is given here. Some structures have more than one record in an assay (separate samples or runs), and their calls can disagree. Activity calls are given as the source filed them. Unless noted, the call rests on the fitted dose curve; in most records, active means well fitted curve in the direction sought with a large enough effect in the repeat runs; inconclusive means weak or mixed curves; inactive means no such curve, though single readings can be large; an effect the other way counts as inactive or inconclusive.
# Assays:
# [1] = qHTS assay to identify small molecule agonists of the estrogen receptor alpha (ER-alpha) signaling pathway in the presence of an antagonist - cell viability counter screen (AID 1259386);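 further: cells exposed to compounds for 22 h at 37 °C before the viability read; nearly all actives have a fitted effect of over 30% in size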; further: potency means the concentration at half of the fitted maximal effect; on activity change, negative = cytotoxicity: series mostly up to about 92 µM
# In short: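 Viability counter screen using VM7Luc4E2 (full-length ER-alpha, four ERE-luciferase). The cells were treated with compounds alongside ICI-182,780 10.0nM for 22hr, and live-cell protease fluorescence was quantified with CellTiter-Fluor.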
# [2] = molecular target: Progesterone receptor (Homo sapiens) (UniProt P06401); assay: qHTS assay to identify small molecule agonists of the progesterone receptor (PR) signaling pathway (AID 1346784; calls by dose curve; further: nearly all actives have a fitted effect of over 30% in size; further: potency means the concentration at half of the fitted maximal effect)
# Sequence of Progesterone receptor (Homo sapiens) (P06401 whole entry, looked up): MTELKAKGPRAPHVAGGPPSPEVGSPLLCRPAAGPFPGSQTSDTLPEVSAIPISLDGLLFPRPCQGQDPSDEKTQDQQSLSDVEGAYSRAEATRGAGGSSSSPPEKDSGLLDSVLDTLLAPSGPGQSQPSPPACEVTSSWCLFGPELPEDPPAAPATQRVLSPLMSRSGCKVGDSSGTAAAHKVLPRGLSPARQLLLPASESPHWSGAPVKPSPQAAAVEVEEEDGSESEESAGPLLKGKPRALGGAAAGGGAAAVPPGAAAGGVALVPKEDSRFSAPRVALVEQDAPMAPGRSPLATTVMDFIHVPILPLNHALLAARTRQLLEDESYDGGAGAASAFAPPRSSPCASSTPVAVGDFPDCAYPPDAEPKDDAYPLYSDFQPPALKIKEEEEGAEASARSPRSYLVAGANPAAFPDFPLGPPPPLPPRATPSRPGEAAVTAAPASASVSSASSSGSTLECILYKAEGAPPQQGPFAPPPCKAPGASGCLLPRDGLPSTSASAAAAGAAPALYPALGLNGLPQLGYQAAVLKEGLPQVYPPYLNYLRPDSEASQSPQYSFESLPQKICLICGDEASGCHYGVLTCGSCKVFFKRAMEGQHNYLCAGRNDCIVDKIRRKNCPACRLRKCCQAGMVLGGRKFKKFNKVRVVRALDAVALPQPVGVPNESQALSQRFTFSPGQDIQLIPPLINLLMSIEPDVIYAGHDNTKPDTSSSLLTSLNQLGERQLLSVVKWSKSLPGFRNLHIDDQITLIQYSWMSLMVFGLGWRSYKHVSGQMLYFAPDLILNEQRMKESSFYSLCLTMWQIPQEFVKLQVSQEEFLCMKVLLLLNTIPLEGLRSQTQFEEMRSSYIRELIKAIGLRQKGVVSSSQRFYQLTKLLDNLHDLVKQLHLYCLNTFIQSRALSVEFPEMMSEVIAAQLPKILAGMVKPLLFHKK
# In short: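 Using charcoal-stripped serum (2%) to limit endogenous steroids, PR-UAS-bla HEK 293T cells received compounds for 16 hr at 37C after 6 hr plating; beta-lactamase FRET fluorescence was recorded following 2 hr substrate loading at room temperature.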
# [3] = molecular target: Progesterone receptor (Homo sapiens) (UniProt P06401); assay: qHTS assay to identify small molecule antagonists of the progesterone receptor (PR) signaling pathway (AID 1346795; active means well fitted inhibition curve with a large enough effect in the signal ratio in the repeat runs, not every such curve was filed as active; the % refers to the signal ratio; further: potency means the concentration at half of the fitted maximal effect)
# In short: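 Inhibition of R5020-induced (1 nM final) beta-lactamase reporter signal in PR-UAS-bla HEK293T cells was scored by FRET fluorescence after overnight (16 hr) compound treatment.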
# [4] = qHTS assay to identify small molecule antagonists of the progesterone receptor (PR) signaling pathway - cell viability counter screen (AID 1346798); further: nearly all actives have a fitted effect of over 50% in size; further: potency means the concentration at half of the fitted maximal effect; on activity change, negative = cytotoxicity: series mostly up to about 92 µM
# In short: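 ATP content as viability readout: CellTiter-Glo luminescence, 30 min room temperature, in PR-UAS-bla HEK293T cells after 16 hr compound/R5020 treatment at 37C and 5% CO2.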
# [5] = qHTS assay to identify small molecule agonists of the progesterone receptor (PR) signaling pathway - cell viability counter screen (AID 1346799; calls by dose curve; further: nearly all actives have a fitted effect of over 45% in size; further: potency means the concentration at half of the fitted maximal effect)
# In short: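 Cytotoxicity in PR-bla HEK293T cells: 16 h compound, 37C; CellTiter-Glo added post-FRET read; luminescence after 30 min RT.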
# [6] = qHTS assay to identify small molecule agonists of the TGF-beta/Smad signaling pathway - cell viability counter screen (AID 1346829); further: nearly all actives have a fitted effect of over 45% in size; further: potency means the concentration at half of the fitted maximal effect; on activity change, negative = cytotoxicity: top concentration of the series differs between compounds
# In short: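 After overnight seating at 37 C and 5% CO2, reporter cells got compounds for 5 hr and FRET substrate for 2 hr; cell viability then came from CellTiter-Glo luminescence.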
# [7] = qHTS assay to identify small molecule agonists of the TGF-beta/Smad signaling pathway (AID 1346859; active means well fitted activation curve with a large enough effect in the signal ratio in the repeat runs, not every such curve was filed as active; the % refers to the signal ratio; further: series mostly up to about 77 µM)
# In short: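 Stable Smad binding element-beta-lactamase HEK 293T cells; 5 hr compound exposure at 37 C under 5% CO2; 2 hr room-temperature substrate step; fluorescence excited at 405 nm, collected at 460 nm and 530 nm.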
# [8] = qHTS assay to identify small molecule antagonists of the TGF-beta/Smad signaling pathway - cell viability counter screen (AID 1346824); further: nearly all actives have a fitted effect of over 50% in size; further: potency means the concentration at half of the fitted maximal effect
# In short: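 SBE-bla HEK 293T cells were plated overnight at 37 C, then given compounds in DMSO plus TGF-beta1 (added as 0.25 ng/mL solution) for 5 hr. After the bla read, CellTiter-Glo was added to the same wells and luminescence read after 30 min at room temperature.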
# [9] = molecular target: Thyrotropin-releasing hormone receptor (Homo sapiens) (UniProt P34981); assay: qHTS assay to identify small molecule antagonists of the thyrotropin-releasing hormone receptor (TRHR) signaling pathway (AID 1346877; active means well fitted inhibition curve with a large enough effect in the repeat runs, not every such curve was filed as active; further: series mostly up to about 51 µM)
# Sequence of Thyrotropin-releasing hormone receptor (Homo sapiens) (P34981 whole entry, looked up): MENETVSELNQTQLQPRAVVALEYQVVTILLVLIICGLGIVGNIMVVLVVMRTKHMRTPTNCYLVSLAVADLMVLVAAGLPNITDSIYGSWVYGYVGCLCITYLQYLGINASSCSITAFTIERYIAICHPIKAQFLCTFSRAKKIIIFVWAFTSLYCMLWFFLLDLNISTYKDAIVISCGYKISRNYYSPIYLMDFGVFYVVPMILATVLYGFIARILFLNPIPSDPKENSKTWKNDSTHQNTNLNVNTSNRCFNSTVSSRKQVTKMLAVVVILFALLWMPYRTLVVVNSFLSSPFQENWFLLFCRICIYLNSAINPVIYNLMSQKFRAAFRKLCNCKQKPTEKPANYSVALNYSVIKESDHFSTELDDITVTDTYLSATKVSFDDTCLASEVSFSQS
# In short: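 Following an 18 h incubation at 37 °C and a 2 h calcium dye load, TRHR-HEK293 cells were exposed to compound (5 min, room temperature) and challenged with TRH, 1 nM final.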
# [10] = molecular target: Thyrotropin-releasing hormone receptor (Homo sapiens) (UniProt P34981); assay: qHTS assay to identify small molecule agonists of the thyrotropin-releasing hormone receptor (TRHR) signaling pathway (AID 1346891; calls by dose curve;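 further: HEK293 cells expressing TRHR with calcium dye readout; series mostly up to about 58 µM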)
# In short: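 In 1536-format, 1500 TRHR-Hek293 cells per well grew 18 h, took up calcium dye for 2 h at 37 °C, received compound, and were read kinetically; 15-point titrations, triplicates.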
structure (smiles),measurement,setting,value
NC(=NCCCCCCN=C(N)/N=C(\N)Nc1ccc(Cl)cc1)/N=C(\N)Nc1ccc(Cl)cc1,Potency,[1],inactive
same,Potency,[2],inactive
same,Potency,[3],inactive and 55.5 µM (active)
same,Potency,[4],inactive
same,Potency,[5],inactive
same,Potency,[6],35.3 µM (active) and 48.7 µM (active) and inactive
same,Potency,[7],inactive
CN(C)CCCOC1(Cc2ccccc2)CCCCCC1,Potency,[1],inactive
same,Potency,[2],inactive
same,Potency,[3],inactive
same,Potency,[4],inactive
same,Potency,[8],inactive
same,Potency,[6],inactive
same,Potency,[7],inactive
same,Potency,[9],inactive
same,Potency,[10],inactive
CO[Si](CCCNc1ccccc1)(OC)OC,Potency,[1],inactive
same,Potency,[2],inactive
same,Potency,[3],inactive
same,Potency,[4],inactive
same,Potency,[5],inactive
same,Potency,[8],inactive
same,Potency,[6],inactive
same,Potency,[7],inactive
same,Potency,[9],inactive
same,Potency,[10],inactive
C[C@H]1[C@H]2CC[C@H]3[C@@H]4CC=C5C[C@@H](N(C)C)CC[C@]5(C)[C@H]4CC[C@]23CN1C,Potency,[1],inactive
same,Potency,[2],inactive
same,Potency,[3],inactive
same,Potency,[4],inactive
same,Potency,[5],inactive
same,Potency,[8],inactive
same,Potency,[6],inactive
same,Potency,[7],inactive
same,Potency,[9],inactive
same,Potency,[10],inactive
O=CC=C(c1ccccc1)c1ccccc1,Potency,[1],inactive
same,Potency,[2],inactive
same,Potency,[3],27.5 µM (active)
same,Potency,[4],61.6 µM (active)
same,Potency,[8],inactive
same,Potency,[6],inactive
same,Potency,[7],inactive
same,Potency,[9],inactive
same,Potency,[10],inactive
Clc1ccc2nsnc2c1NC1=NCCN1,Potency,[1],inactive
same,Potency,[2],inactive
same,Potency,[3],inactive
same,Potency,[4],inactive
same,Potency,[5],inactive
same,Potency,[8],inactive
same,Potency,[6],inactive
same,Potency,[7],inactive
CCOC(=O)O[C@]1(C(=O)OCCl)CC[C@H]2[C@@H]3CCC4=CC(=O)C=C[C@]4(C)[C@H]3[C@@H](O)C[C@@]21C,Potency,[1],inactive
same,Potency,[2],188 nM (active)
same,Potency,[3],inactive
same,Potency,[4],inactive
same,Potency,[8],inactive
same,Potency,[6],inactive
same,Potency,[9],inactive
same,Potency,[10],inactive
C[n+]1cc2c3c(ccc2c2ccc4cc5c(cc4c21)OCO5)OCO3,Potency,[1],13 µM (active)
same,activation,[2],-18.8% [at 19 µM] (inactive)
same,Potency,[3],2.59 µM (active)
same,Potency,[4],3.66 µM (active)
same,Potency,[5],3.26 µM (active)
same,Potency,[8],4.65 µM (active)
same,Potency,[6],6.57 µM (active)
same,"activity, negative = inhibition",[9],3.07% [at 10.5 µM] (inactive)
O=C(O)c1ccc(Cl)c(Cl)c1,Potency,[1],inactive
same,Potency,[2],inactive
same,Potency,[3],inactive
same,Potency,[4],inactive
same,Potency,[5],inactive
same,Potency,[8],inactive
same,Potency,[6],inactive
same,Potency,[7],inactive
CCCCCOc1ccccc1/C(=C\SC)n1ccnc1,Potency,[1],inactive
same,Potency,[2],inactive
same,Potency,[3],3.76 µM (active)
same,Potency,[4],5.31 µM (active)
same,Potency,[5],7.5 µM (active)
same,Potency,[6],inactive
same,Potency,[7],inactive
same,Potency,[9],inactive
COc1cccc(N)c1,Potency,[1],inactive
same,Potency,[2],inactive
same,Potency,[3],inactive
same,Potency,[4],inactive
same,Potency,[5],inactive
same,Potency,[6],inactive
same,Potency,[7],inactive
same,Potency,[9],inactive
same,Potency,[10],inactive
Oc1ccc(N=Nc2ccccc2)cc1,Potency,[1],27.7 µM (active)
same,Potency,[2],inactive
same,Potency,[3],19.6 µM (active)
same,Potency,[4],inactive
same,Potency,[5],inactive
same,Potency,[6],inactive
same,Potency,[7],inactive
same,Potency,[9],inactive
same,Potency,[10],inactive
CCC(N)(CO)CO,Potency,[1],inactive
same,Potency,[2],inactive
same,Potency,[3],inactive
same,Potency,[4],inactive
same,Potency,[5],inactive
same,Potency,[8],inactive
same,Potency,[6],inactive
same,Potency,[7],inactive
same,Potency,[9],inactive
same,Potency,[10],inactive
CCCCCCCC(=O)[O-].CCCCCCCC(=O)[O-].[Zn+2],Potency,[1],inactive
same,Potency,[2],inactive
same,Potency,[3],inactive
same,Potency,[4],inactive
same,Potency,[5],inactive
same,Potency,[8],inactive
same,Potency,[6],inactive
same,Potency,[7],inactive
CCCCCCCCCCCCCCCC[N+](C)(C)CCN(Cc1ccc(OC)cc1)c1ncccn1,Potency,[1],inactive
same,Potency,[2],inactive
same,Potency,[3],inactive
same,Potency,[4],29.8 µM (active)
same,Potency,[5],21.1 µM (active)
same,Potency,[7],inactive
same,Potency,[9],inactive
same,Potency,[10],inactive
COc1cc(-c2nc(NC(=O)c3cc4cc(C)cc(C)c4n3CC(=O)O)sc2CCC2CCCCC2)c(OC)cc1Cl,Potency,[1],inactive
same,Potency,[2],inactive
same,Potency,[3],12.5 µM (active)
same,Potency,[4],14.1 µM (active)
same,Potency,[5],11.2 µM (active)
same,Potency,[6],28.3 µM (active)
C1CCCC1,Potency,[1],inactive
same,Potency,[2],inactive
same,Potency,[3],inactive
same,Potency,[4],inactive
same,Potency,[5],inactive
same,Potency,[8],inactive
same,Potency,[6],inactive
same,Potency,[7],inactive
same,Potency,[9],inactive
same,Potency,[10],inactive
CC(NN)c1ccccc1 (stereo not drawn),"activity change, negative = cytotoxicity",[1],-1.38% [at 19 µM] (inactive)
same,activation,[2],-0.517% [at 19 µM] (inactive)
same,"activity change, negative = inhibition",[3],-2.01% [at 18.9 µM] (inactive)
same,"activity change, negative = cytotoxicity",[4],0.118% [at 18.9 µM] (inactive)
same,"activity change, negative = cytotoxicity",[5],-7.08% [at 19 µM] (inactive)
same,"viability change, negative = cytotoxic",[8],2.36% [at 15.8 µM] (inactive)
same,"activity change, negative = cytotoxicity",[6],-16.9% [at 15.8 µM] (inactive)
same,activation,[7],1.03% [at 15.8 µM] (inactive)
CCCCCCCCOc1ccccc1C(=O)Nc1ccc(C(=O)OCC[N+](C)(CC)CC)cc1,Potency,[1],inactive
same,Potency,[2],inactive
same,Potency,[3],inactive
same,Potency,[4],29.8 µM (active)
same,Potency,[6],inactive
same,Potency,[7],inactive
same,Potency,[9],inactive
CC(C)=CCOc1ccc(/C=C/C(=O)c2ccc(OCC=C(C)C)cc2OCC(=O)O)cc1,Potency,[1],inactive
same,Potency,[2],inactive
same,Potency,[3],26.6 µM (active)
same,Potency,[4],inactive
same,Potency,[5],inactive
same,Potency,[8],inactive
same,Potency,[6],inactive
same,Potency,[9],inactive
Cc1onc(-c2ccccc2Cl)c1C(=O)N[C@@H]1C(=O)N2[C@@H]1SC(C)(C)[C@@H]2C(=O)O,Potency,[1],inactive
same,Potency,[2],inactive
same,Potency,[3],inactive
same,Potency,[4],inactive
same,Potency,[5],inactive
same,Potency,[6],inactive
same,Potency,[7],inactive
O=C1C=CC(=O)N1c1ccc(Cc2ccc(N3C(=O)C=CC3=O)cc2)cc1,Potency,[1],inactive
same,Potency,[2],inactive
same,Potency,[3],inactive
same,Potency,[4],inactive
same,Potency,[5],inactive
same,Potency,[8],inactive
same,Potency,[6],61.6 µM (active)
same,Potency,[7],inactive
Cc1nc(-c2ccc3c(c2)CCN(CCC2CCC(NC(=O)/C=C/c4ccc(F)cc4)CC2)CC3)no1 (stereo not drawn),Potency,[1],inactive
same,Potency,[2],inactive
same,Potency,[3],inactive
same,Potency,[4],inactive
same,Potency,[5],inactive
same,Potency,[8],inactive
same,Potency,[6],inactive
same,Potency,[7],inactive
same,Potency,[9],inactive
same,Potency,[10],inactive
